Data on 40 compounds can be found in PubChem BioAssay (Tox21).

SMILES strings stand for the structures. Inconclusive results are not listed. Entries that show only a call come without a potency. Values without a mark were called inactive. Calls of active or inactive are those of the source. The call rests on the fitted dose curve; in most records, active means well fitted cell-killing curve with a large enough effect in the repeat runs; inconclusive means weak or mixed curves, or effect the other way; inactive means flat fitted curve, though single readings scatter. Non-standard residues stand in square brackets, D forms with d. Residues, ends and D or L forms follow the SMILES beside them. *: point of attachment. Sta = CC(C)C[C@H](N)[C@@H](O)CC(=O)O; Isovaleryl = CC(C)CC(=O)*
Potency means the concentration at half of the fitted maximal effect.

The assay can be described thus: qHTS assay to identify small molecule agonists of the estrogen receptor beta (ER-beta) signaling pathway - cell viability counter screen (AID 1259380). Further: nearly all actives have a fitted effect of over 30% in size. To be noted: ER-beta-bla HEK293T viability, CellTiter-Glo luminescence, 16 h; series mostly up to 92.4 µM. An excerpt:
National Center for Advancing Translational Sciences [NCATS]
NIH Chemical Genomics Center [NCGC]
U.S. Environmental Protection Agency [EPA]
National Institutes of Environmental Health Sciences [NIEHS]
National Toxicology Program [NTP]
U.S. Food and Drug Administration [FDA]
Estrogen receptor (ER), a nuclear hormone receptor, plays an important role in development, metabolic homeostasis and reproduction. Two subtypes of ER, ER-alpha and ER-beta, have similar expression patterns with some uniqueness in both types. Endocrine disrupting chemicals (EDCs) and their interactions with steroid hormone receptors like ER causes disruption of normal endocrine function. To identify the compounds that activate ER signaling, an ER beta-UAS-bla GripTite cell line (Life Technologies, Madison, WI, USA) containing a beta-lactamase reporter gene under the control of an UAS response element was used to screen Tox21 10K compound library. The cytotoxicity of the Tox21 compound library against the ER-beta-bla cell line was tested in parallel by measuring the cell viability using CellTiter-Glo assay in the same wells.
Tox21 Assay Protocol Summary:
ER-beta-UAS-bla HEK293T cells were dispensed at 2,000 cells/5 uL of assay medium containing 2% charcoal stripped FBS per well into black wall/clear-bottom 1536-well plates using a Multidrop Combi (ThermoFisher Scientific, Waltham, MA) dispenser. After the assay plates were incubated at a 37C and 5% CO2 for 6 hr, 23 nL of compounds dissolved in DMSO, positive controls or DMSO only was transferred to the assay plate by a Pintool station (Kalypsys, San Diego, CA). The plates were incubated at 37C and 5% CO2 for 16 hr. Then 1 uL of LiveBLAzerTM B/G FRET substrate was added using a BioRAPTR FRD (Flying Reagent Dispenser, Aurora Discovery, San Diego, CA) and then the plates were incubated at room temperature for 2 hours, and fluorescence intensity was measured by an Envision plate reader (PerkinElmer, Shelton, CT). For cell viability readout that measures cytotoxicity, 4 uL/well of CellTiter-Glo reagent was added into the assay plates using a FRD. After 30 min incubation at room temperature, the luminescence intensity in the plates was measured using a ViewLux (PerkinElmer) plate reader.
As for `CSC(=O)c1cccc2nnsc12`, the Potency result was “inactive”.
On the same count and under the same terms, then `CC[N+](C)(CC)CC`, with “inactive”.
For the compound `C[C@@H]1CCC[C@H](C)N1CCCC(O)(c1ccccc1)c1ccccn1` (stereo not given in full), the Potency result was “inactive”.
Still for that read-out and setting: then `CC(O)CCCCn1c(=O)c2c(ncn2C)n(C)c1=O` (stereo not given), with “inactive”; and `CCC(C)c1nccnc1OC` (stereo not given), with “inactive”.
Turning to `CC(C)CC(=O)N[C@H](C(=O)N[C@H](C(=O)N[C@@H](CC(C)C)[C@@H](O)CC(=O)N[C@@H](C)C(=O)N[C@@H](CC(C)C)[C@@H](O)CC(=O)O)C(C)C)C(C)C` (Isovaleryl-VV[Sta]A[Sta]-OH), the Potency entry is “inactive”.
The same measure, in the same setting: then `CCN1CCN(C(=O)N[C@@H](C(=O)N[C@@H]2C(=O)N3C(C(=O)O)=C(CSc4nnnn4C)CS[C@H]23)c2ccc(O)cc2)C(=O)C1=O`, with “inactive”; and `C=COCCCCO`, with “inactive”; and `CCc1ncc(C)[nH]1`, with “inactive”.
The same measure, in the same setting: then `CCCC(C)C(O)CC` (stereo not given), with “inactive”.
Same read-out and setting: then `CCCCC(CC)COC(=O)CC#N` (stereo not given), with “inactive”.
Consider `CO/N=C(\C(=O)O)c1csc(NC(=O)CCl)n1`, for which the Potency result was “inactive”.
On the same count and under the same terms, then `Clc1cc(Cl)c(Cl)c(Cl)c1Cl`, with “inactive”.
Still for that read-out and setting: then `O=S(=O)(O)c1ccc(Cl)cc1`, with “inactive”; and `C=CC(C)(CCC=C(C)C)OC(=O)C(C)C` (stereo not given), with “inactive”; and `CCCCC(O)/C=C(C)/C=C/C=C/C(=O)N1CCCC1=O` (stereo not given), with “inactive”.
On to `O=C(O)CCCCCCCCCC(=O)O`, for which the Potency entry is “inactive”.
Still for that read-out and setting: then `COC(=O)c1ccc(NC(C)=O)cc1OC`, with “inactive”.
Turning to `CC(C)(C)OC(=O)c1ccccc1C(=O)O`, the Potency result is “inactive”.
Still for that read-out and setting: then `O=C(O)Cc1ccccc1Oc1ccc(Cl)cc1Cl`, with “inactive”; and `O=C(O)P(=O)(O)O`, with “inactive”.
The same measure, in the same setting: then `C/C=C/C(=O)CCCC`, with “inactive”; and `CCCCOCCCC`, with “inactive”; and `CCOc1ccccc1OCCN[C@H](C)Cc1ccc(OC)c(S(N)(=O)=O)c1`, with “inactive”.
Take `CCCCCCCCCCCCCCCC(=O)OC`: the activity change, negative = cytotoxicity is 4.05% [at 19 µM].
For `CC(C)OCCO`, the Potency entry is “inactive”.
On to `Nc1ccc(C(=O)NCC(=O)O)cc1`, for which the Potency result is “inactive”.
Same read-out and setting: then `CCC(=O)OCCOc1ccccc1`, with “inactive”; and `CC(=O)SC[C@@H](C)C(=O)N1CCC[C@H]1C(=O)N[C@@H](Cc1ccccc1)C(=O)O`, with “inactive”; and `O=C(OOC(=O)c1ccccc1)c1ccccc1`, with “inactive”.
The same measure, in the same setting: then `Cc1cccc(N)n1`, with “inactive”; and `CN1CCN(C(=O)C2CCCCC2)CC1`, with “inactive”; and `BrCCOc1ccccc1`, with “inactive”.
Consider `N=C(N)N1CCc2ccccc2C1`, for which the activity change, negative = cytotoxicity was 1.92% [at 8.39 µM].
As for `CC(=O)Nc1ccc(S(=O)(=O)Nc2cc(C)on2)cc1`, the Potency entry was “inactive”.
On the same count and under the same terms, then `CN(C)CCC[C@@]1(c2ccc(F)cc2)OCc2cc(C#N)ccc21`, with 2.98 µM (active).
As for `COc1cc(NS(=O)(=O)c2ccc(N)cc2)ncn1`, the Potency entry is “inactive”.
On the same count and under the same terms, then `CC(C)OC(=O)C(C(=O)OC(C)C)=C1SC=CS1`, with 18.8 µM (active).
The same measure, in the same setting: then `O=S(=O)(O)c1cc(I)c(O)c2ncccc12`, with “inactive”; and `CC(C)c1cc(C(C)C)cc(C(C)C)c1`, with “inactive”.
